High-throughput results deposited in PubChem BioAssay by National Center for Advancing Translational Sciences (NCATS).
SARS PLpro yeast – blocks SARS-CoV papain-like protease in a yeast assay | hit rate 0.19% among 330,000 | S. cerevisiae expressing SARS-CoV PLpro, growth rescue | Potency, µM (highest dose often 32.9 µM), usual class: activators; calls by dose curve; note: nearly all actives have a fitted effect of over 55% in size
Pf growth 48h – P. falciparum growth inhibition at 48 hours (one generation); P. falciparum luciferase growth in erythrocytes, 48 h; Potency, µM (doses to about 28.7 µM), most hits filed as inhibitors; hit rate 5.9% among 310,000
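A one-generation exposure of luciferase-tagged malaria parasites in RPMI 1640/Albumax erythrocyte culture, 37 C and 5% CO2. Inhibition is inferred from decreased luminescence after adding detection reagent.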
Pf growth 96h – P. falciparum growth inhibition at 96 hour, primary screen for plastid delayed-death inhibitors; hit rate 6.9% among 320,000; Potency, µM (highest dose often 28.7 µM), hits mostly inhibitors; AID 504834; P. falciparum luciferase reporter growth, 96 h
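Compounds incubated with erythrocytes infected by luciferase-expressing P. falciparum (2% hematocrit, 0.05% parasitemia final) for 96 hours, 37 C in 5% CO2. Growth inhibition scored as decreased luciferase luminescence.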
NS1 inh – blocks influenza NS1 protein function; Potency, µM (highest dose often 46.1 µM); hit rate 0.4% among 270,000; AID 2326; calls by dose curve; note: actives are rising curves; nearly all actives have a fitted effect of over 50% in size
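Compounds were scored for reversing the slow growth caused by influenza A NS1 in S. cerevisiae, measured by optical density at 600 nm. Assay medium contained 2% galactose at pH 6.0; NS1-free yeast of the same strain were the positive control.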
Large screens that a line does not name were inactive; ! = a repeat was not active. The list is not random: actives were taken first. Their share in the collection is about 10%. Unless noted, calls come from the whole dose curve; as a rule, active = well fitted inhibition curve with a large enough effect; inconclusive = small, poorly fitted or top-dose-only effect, or another doubt; inactive = no such curve, though single readings can be large or run the other way.

O=C(C1=C[C@@H](c2ccccc2)C[C@@H](OCc2ccc(CO)cc2)O1)N1CCN(Cc2ccc3c(c2)OCO3)CC1	Pf growth 48h inconclusive, Pf growth 96h inconclusive
COc1cc(C(=O)N/N=C/c2cn(Cc3cccc(F)c3)c3ccccc23)ccc1O	Pf growth 96h 1.65µM
Cc1ccc(S(=O)(=O)CCC(=O)NC2CCCC2)cc1	none
COC(=O)C1CCN(C(=O)COC(=O)CNC(=O)c2ccc(Cl)cc2Cl)CC1	none (no result: NS1 inh)
O=C(CNC(=O)c1ccc(Cl)cc1Cl)OCc1nnc(-c2ccccc2)o1	none (no result: NS1 inh)
NS(=O)(=O)c1ccc(NC(=O)COc2ccc(C(=O)c3ccc(F)cc3)cc2)cc1	Pf growth 48h inconclusive, Pf growth 96h inconclusive, NS1 inh inconclusive
CCCC(=O)N1CCN(Cc2nc3cc([N+](=O)[O-])ccc3n2C)CC1	none
CCN(CC)c1ccc(NC(=O)c2ccccc2F)cc1S(=O)(=O)Nc1ccccc1OC	Pf growth 48h 4.7µM, Pf growth 96h 10µM
COC(=O)c1cc(COC(=O)CNC(=O)c2ccc(Br)cc2)oc1C	none (no result: Pf growth 48h, Pf growth 96h, NS1 inh)
CCSc1nc2c(sc3ccccc32)c(=O)n1C(C)C	Pf growth 96h 13µM (no result: Pf growth 48h)
CCCCCn1nc(C)c(/C=N\NC(=O)c2cc(C)oc2C)c1C	Pf growth 48h 13µM
Cc1ccc(-c2csc(NC(=O)C[n+]3cc(-c4ccccc4)n4c3CCC4)n2)cc1	Pf growth 48h inconclusive, Pf growth 96h inconclusive
Clc1ccc(CNc2ccc(N3CCN(Cc4ccccc4)CC3)cc2)cc1	Pf growth 96h 9.3µM
Cn1nnnc1Sc1ncnc2scc(-c3cc4ccccc4o3)c12	Pf growth 48h 4.15µM, Pf growth 96h inconclusive (no result: NS1 inh)
O=C(Cn1ncc2c(=O)oc3ccccc3c21)NC1CC1	Pf growth 96h inconclusive
O=c1cnc2ccccc2n1Cc1ccccc1C(F)(F)F	none
N=c1c2c(-c3ccccc3)c(-c3ccccc3)n(Cc3ccccc3)c2ncn1CCCn1ccnc1	Pf growth 48h 0.928µM, Pf growth 96h 1.31µM
Cc1ccc(NC(=O)Cc2n[nH]c(=S)n2C)cc1	Pf growth 96h inconclusive (no result: NS1 inh)
N/C(Cc1ccc(Cl)cc1)=N\OC(=O)c1ccccc1	Pf growth 96h 10.4µM (no result: Pf growth 48h)
Cc1ccc(C)c(NC(=O)CSc2nnc(-c3cc(C)[nH]n3)n2N)c1	Pf growth 48h inconclusive, Pf growth 96h inconclusive
O=C(N(c1ccccc1)c1ccccc1)N(c1ccccc1)c1ccccc1	Pf growth 48h inconclusive, Pf growth 96h inconclusive
CCCCn1cnc2c(c(-c3ccccc3)c(-c3ccccc3)n2Cc2ccco2)c1=N	Pf growth 48h 4.15µM, Pf growth 96h 2.33µM
CCOc1ccc(S(=O)(=O)NC2CCCCCC2)cc1	none
COc1ccc(NC(=O)CSc2nc3ccsc3c(=O)n2CCC(=O)O)c(OC)c1	none
CN(C)C1C(=O)C(C(N)=O)=C(O)C2(O)C(=O)C3=C(O)c4c(O)cccc4C(C)(O)C3CC12 (stereo unspecified)	Pf growth 48h inconclusive, Pf growth 96h 0.93µM
C/C(=N\NS(=O)(=O)c1c(C)cc(C)cc1C)c1ccncc1	none
COc1ccc(CN2CCC(Oc3ccc(C(=O)NCc4ccccn4)cc3)CC2)c(F)c1	Pf growth 96h inconclusive
NC(=O)Cn1c(=O)n(CCCC(=O)NC2CCN(Cc3ccccc3)CC2)c(=O)c2ccccc21	none (no result: Pf growth 48h)
COc1ccc(CN(C(=O)CNC(=O)c2ccco2)C(C(=O)NCC2CCCO2)c2ccccc2)cc1 (stereo unspecified)	Pf growth 96h 2.3µM
CCC1OC(=O)C[C@@H](O)[C@H](C)[C@@H](OC2OC(C)CC(N(C)C)C2O)[C@@H](CC=O)C[C@@H](C)C(=O)/C=C/[C@]2(C)OC2C1C (stereo partly specified)	Pf growth 48h 13µM, Pf growth 96h 0.0038µM (no result: SARS PLpro yeast, NS1 inh)
COc1cc(CN2CCN(C(=O)c3ccccc3F)CC2)cc(OC)c1OC	none
Cc1c(C(=O)N2CCOCC2)sc(NC(=O)C(C)C)c1C#N	none
COc1ccc(N2C(=O)c3ccccc3NC2c2ccc(OC)c(Cn3nnc4ccccc43)c2)cc1 (stereo unspecified)	Pf growth 48h 11.7µM, Pf growth 96h 9.28µM
CC(=O)OCC(=O)[C@@]12OC(C)(C)O[C@@H]1C[C@H]1[C@H]3C[C@H](F)C4=CC(=O)C=C[C@@]4(C)[C@]3(F)[C@H](O)C[C@@]12C	Pf growth 96h inconclusive (no result: SARS PLpro yeast, NS1 inh)
Cc1nn(C(C)C(=O)NCC2CCCO2)c(C)c1[N+](=O)[O-] (stereo unspecified)	none
COc1ccccc1C(=O)NCCn1cc(SCC(=O)NCC2CCCO2)c2ccccc21 (stereo unspecified)	Pf growth 48h inconclusive, Pf growth 96h 10µM (no result: SARS PLpro yeast)
CC1CCCN(C(=O)CCl)C1 (stereo unspecified)	Pf growth 48h 4.7µM, Pf growth 96h 1.5µM
COc1cc(C(=O)N[C@H](C(=O)NC2CCCCCC2)C(C)C)cc(OC)c1OC	Pf growth 96h 12µM (no result: Pf growth 48h)
CN1CCc2c(sc3nc(SCC(N)=O)n(-c4ccccc4)c(=O)c23)C1	Pf growth 48h inconclusive (no result: Pf growth 96h)
COc1cccc(CN2C(=O)C(C)N(C(=O)c3c(F)cccc3F)c3ccccc32)c1 (stereo unspecified)	Pf growth 48h 9.3µM, Pf growth 96h 6.6µM
CCCCOc1ccc(Cc2c(Cl)nc(SC)nc2N2CCOCC2)cc1	Pf growth 48h 13µM
COc1ccc(NC2=CC(c3ccc(OC)c(OC)c3)N(c3ccc(OC)cc3)C2=O)cc1 (stereo unspecified)	SARS PLpro yeast inconclusive, Pf growth 48h inconclusive, Pf growth 96h inconclusive, NS1 inh 8.9µM
COc1ccc(-n2c(C)cc(C(=O)CN3CCCCC3)c2C)cc1	Pf growth 48h inconclusive, Pf growth 96h inconclusive (no result: NS1 inh)
Cc1ccc(C)c(NC(=O)CCN2CCOCC2)c1	Pf growth 96h inconclusive
CCCNC(=O)c1ccccc1NC(=O)c1ccc(CSc2ccccc2)cc1	Pf growth 48h 13.1µM, Pf growth 96h inconclusive
O=C(CSC1=NS(=O)(=O)c2ccccc2N1)NCc1ccc(F)cc1	none (no result: NS1 inh)
CCN(CC(=O)Nc1c(F)cccc1F)C(=O)c1cc(-c2cccs2)nn1-c1ccccc1	Pf growth 48h inconclusive (no result: NS1 inh)
CC(C)(C)c1csc(SCC(=O)Nc2ccc(Cl)cn2)n1	Pf growth 48h 12µM, Pf growth 96h inconclusive
Cc1cc(S(=O)(=O)N2CCOCC2)c(C)s1	Pf growth 96h inconclusive
COc1ccc([C@@H](C)NC(=O)c2ccc3oc(C(C)C)nc3c2)cc1	Pf growth 96h 0.66µM (no result: SARS PLpro yeast)
Cc1ccc(S(=O)(=O)c2cc3c(=O)n4ccccc4nc3n(Cc3ccco3)c2=N)cc1C	Pf growth 48h inconclusive, Pf growth 96h 12µM
Cn1cc(NC(=O)c2cc(NC(=O)c3cc(NC=O)cn3C)cn2C)cc1C(=O)NCCC(=N)N	Pf growth 48h 3.4µM!, Pf growth 96h inconclusive
CCCC(=O)Nc1nnc(-c2ccco2)s1	Pf growth 96h 13µM
CCCCCCn1c(=O)c(C(=O)Nc2cnccn2)c(O)c2ccccc21	Pf growth 48h 2.62µM, Pf growth 96h inconclusive
NS(=O)(=O)c1ccc(N=Nc2ccc(O)c3ncccc23)cc1	Pf growth 48h 2.6µM, Pf growth 96h inconclusive
COCC(=O)NCCSc1c(C)[nH]c2ccccc12	none
CC(=O)c1ccccc1NC(=O)Cn1c(=O)cnc2ccccc21	Pf growth 48h inconclusive, Pf growth 96h inconclusive, NS1 inh inconclusive
Cc1nc(Nc2ccc(O)cc2)c2c3c(sc2n1)CCCC3	Pf growth 48h 14.7µM, Pf growth 96h inconclusive
CCCCN1C(=O)/C(=C2/Sc3ccccc3N2C)S/C1=N\c1ncn[nH]1	Pf growth 48h 7.4µM
COCCn1c(SCC(=O)NC(=O)NC2CCCCC2)nc2ccccc2c1=O	none (no result: Pf growth 48h, Pf growth 96h, NS1 inh)
O=C1C=C(c2cccc3c2oc2ccccc23)C[C@@H](c2ccc(F)cc2)C1	Pf growth 48h 2.3µM (no result: NS1 inh)
COc1cccc(C(=O)NCC(=O)N2CCC3(CC2)NCCc2[nH]cnc23)c1	none
